Where “and” joins values, the source holds several entries; their conditions need not be identical. Identical values can stand only once. The panel holds about 79,000 compounds, 15% with a hit somewhere; the sample as a whole holds those more often. A number with no mark means an inactive call. Rule as the data show it: active = growth inhibition above about 70%; inactive = the rest.
Experiment: NCI Yeast Anticancer Drug Screen. Data for the sgs1 mgt1 strain (AID 161);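 also: 0% = growth of cultures given vehicle only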
Conditions: S. cerevisiae sgs1 mgt1 strain, active compounds read high; at 50.0 µM unless noted
Outline: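 Inhibition of yeast growth, normalised to vehicle-treated controls, is reported for a strain bearing genetic alterations in DNA damage repair.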

Row | Structure (SMILES) | growth inhibition
1 | CCCCCCCCCCCCCCCCCCOC(=O)CC(C)=O | -12.2%
2 | Clc1nc(-c2ccccc2)ns1 | -12.7%
3 | O=S(=O)(Cl)c1ccc(Cl)cc1 | 6.8%
4 | COC(=O)c1nnn(-c2ccc(Cl)cc2C)c1C(=O)c1ccc(OC)cc1 | -11.8%
5 | C#CC1(O)C2CCc3cc(OC)ccc3C2CCC1(C)C(=O)OC (stereo not given) | 4.05%
6 | CCCCCCC(=O)C/C(CCC(=O)N(Cc1ccccc1)Cc1ccccc1)=N\Nc1ccc([N+](=O)[O-])cc1[N+](=O)[O-] | -13.3%
7 | CC1CCC(c2ccccc2)(c2ccccc2)C1=O (stereo not given) | -2.5%
8 | OCC1OC(O)C(O)C(O)C1O (stereo not given) | -0.95% and -5.85%
9 | CC(=O)NC(C)c1ccccc1 (stereo not given) | 15.3%
10 | CCCOC(=O)C1C(c2ccc(OC)cc2)NC(c2ccc(OC)cc2)C(C(=O)OCCC)S1(=O)=O (stereo not given) | -21.6%
11 | CCOC(=O)COc1cc2c(cc1C(CC)c1ccc(OC)cc1)OCO2 (stereo not given) | -12.1%
12 | CC12C(=O)C(C(c3ccccc3)=C1c1ccccc1)C1C(=O)OC(=O)C12 (stereo not given) | -0.15%
13 | C=C1CC2C=CC1C2 (stereo not given) | 1.3%
14 | COc1ccc(C2S/C(=C\c3ccc(OC)cc3OC)C(=O)N2NC(=O)Cc2ccccc2)cc1 (stereo not given) | 2.4%
15 | C/C(=N\NS(=O)(=O)c1ccc(C)cc1)c1cccs1 | 6.4%
16 | COc1ccc2[nH]c3cc4c(=O)c5cc(OC)ccc5[nH]c4cc3c(=O)c2c1 | -6.2%
17 | O=C(O)c1ccc(NCO)cc1 | -13.2%
18 | Clc1ccc(N=Nc2nc3ccccc3nc2N=Nc2ccc(Cl)cc2Cl)c(Cl)c1 | -13.2%
19 | CN(C)CCCC(=O)O | -14.1%
20 | O=Cc1ccc(OC(=O)Nc2ccc([N+](=O)[O-])cc2)cc1 | 33.4%

Row | Structure (SMILES) | growth inhibition
21 | CC(C)OC(=O)/C=C/CCCC1CCCCC1 | 7.95%
22 | O=CNc1cccnc1C1OCCO1 | 2%
23 | COC1OC(CI)C(O)C(O)C1O (stereo not given) | -4.45%
24 | C/C(=N\NS(=O)(=O)c1c(C)cc(C)cc1C)c1ccc[n+]([O-])n1 | -8.4%
25 | COc1ccc(C=NCC(OC)OC)cc1OCc1ccccc1 | 14%
26 | COCCOC(=O)COc1ccccc1 | 16.2%
27 | c1ccc(C2=NN(c3ccccc3)CC2)cc1 | 0.4%
28 | COc1cccc(N(CN2CC=CC2=O)C(C)=O)c1 | 10.6%
29 | CCN(CC)CCC(=O)c1ccc(Cl)cc1 | 14.1%
30 | CC1=NN(c2ccc(S(=O)(=O)O)cc2)C(=O)C1N=Nc1ccc(-c2ccc(N=Nc3ccc(O)c(C(=O)O)c3)c(C)c2)cc1C (stereo not given) | 17.3%
31 | c1ccc(CNCCNCc2ccccc2)cc1 | 14.4% and 50.9%
32 | Cc1ccc(CC2CC(=O)NC2=O)cc1 (stereo not given) | 22.1%
33 | CC(CN(C)C)C(=O)/C=C/c1ccc(Cl)cc1 (stereo not given) | 1.75%
34 | O=C1NC(=O)c2c(O)cccc21 | 21.1%
35 | CCN(CC)CCN(C(=O)C(C)(C)C)c1ccccc1N | -17.1%
36 | CC1=C(CCC(=O)O)c2cc3nc(cc4[nH]c(cc5[nH]c(cc1n2)c(C)c5C1CC1C(=O)O)c(C)c4C1CC1C(=O)O)C(C)=C3CCC(=O)O (stereo not given) | 30.3%
37 | C/C(CCC(CC(=O)O)C(C)C)=N\NC(N)=O (stereo not given) | -6.65%
38 | CCC(C(=O)O)C(=O)O.[NH2-].[NH2-].[Pt+2] | -11.1%
39 | CC1C2=C(CC(C)(C)CC2=O)NC2=C1C(=O)CC(C)(C)C2 | -8.55%
40 | Cc1n[nH]c(=O)n1/N=C/c1ccncc1 | -6%
